According to PubChem BioAssay (NCATS):
Records with an inconclusive call do not appear. Activity calls are given as the source filed them. Unless noted, calls come from the whole dose curve; as a rule, active = well fitted curve in the direction sought with a large enough effect; inconclusive = small, poorly fitted or top-dose-only effect, or another doubt; inactive = no such curve, though single readings can be large; an effect the other way counts as inactive or inconclusive.

Columns and labels:
[1] = qHTS Assay for Lipid Storage Modulators (AID 1519; calls by dose curve; for activity change, negative = inhibition: % is set by controls: 0 for no effect and ±100 for the full control effect); settings: Drosophila S3 cells, BODIPY lipid droplet/cell ratio, laser cytometry, cells loaded with oleic acid; for activity change, negative = inhibition: at 57.5 µM (top of the series)
In short: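 Cells seeded at 5,000 per well were treated with compounds over a concentration series and loaded with oleic acid (400 uM, as added). Lipid droplet fluorescence (488 nm excitation, 500-530 nm channel) was read by laser-scanning cytometry and normalized to 20 uM Triacsin C.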

[2] = molecular target: DNA dC->dU-editing enzyme APOBEC-3G (Homo sapiens) (UniProt Q9HC16); test: qHTS for inhibitors of Vif-A3G interactions: Validation (AID 588379); settings: Vif-A3G protein interaction assay; series mostly up to 46.1 µM; note: 0% is about no effect
In short: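 Yellow fluorescence (Ex 488, Em 500-530) of Vif-coexpressing HeLa A3G-eYFP cells, scanned by Acumen cytometer, reports blocked A3G degradation. Cells plated at 700/well overnight at 37 deg C before compound addition, then a further overnight compound incubation at 37 deg C.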

[3] = Confirmation and Secondary Assay for Modulators of Hemoglobin Beta Chain Splicing at IVS2 654 locus (AID 910); settings: HeLa EGFP-654 splicing reporter, GFP fluorescence, 48 h; series mostly up to 46.1 µM;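 note: HeLa cells stably carrying EGFP split by mutant beta-globin IVS2-654 intron; per-well total GFP intensity by laser scanning cytometry after 2-day treatment; % of control where 0% means no effect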
In short: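 Readout: per-well total peak green fluorescence (488 nm ex, 500–520 nm em) from objects 5–250 µm, reflecting correct splicing of an EGFP-654 reporter. Compounds were applied for 2 days at 37 °C to overnight-plated HeLa EGFP-654 cells; controls were DMSO and 500 nM IVS2-654 PNA.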

[4] = Confirmation and Secondary Assay for Modulators of Hemoglobin Beta Chain Splicing at IVS2 705 locus (AID 930); settings: HeLa EGFP-705 splicing reporter, GFP fluorescence, 48 h; series mostly up to 46.1 µM;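 note: HeLa cells stably expressing the EGFP-705 splicing reporter; GFP fluorescence per well restored by corrected splicing of the IVS2-705 intron in EGFP; % of control where 0% means no effect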
In short: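 Stable HeLa line with EGFP disrupted by mutant beta-globin intron 2 (705). Overnight attachment, then 2 days of compound at 37C, 5% CO2. Signal: peak GFP intensity summed over objects 5-250 µm.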

[5] = molecular target: Ubiquitin carboxyl-terminal hydrolase 1 (Homo sapiens) (UniProt O94782); test: Inhibitors of USP1/UAF1: Pilot qHTS (AID 504865); settings: purified USP1/UAF1, Ub-rhodamine cleavage fluorescence; series mostly up to 114 µM;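 note: rhodamine fluorescence freed from ubiquitin-rhodamine substrate followed over time; top concentration of the series differs between compounds; % is set by controls: 0 for no effect and ±100 for the full control effect; nearly all actives have a fitted effect of over 35% in size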
In short: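 USP1/UAF1 complex (1nM) preincubated with compound 15 min at room temperature, then Ub-Rho substrate (150nM final) added. Fluorescence read kinetically at 480/540 nm, 6 reads every 60 seconds. Buffer: 50mM HEPES pH 7.8, 0.5mM EDTA, 0.1 mg/ml BSA, 1mM TCEP, 0.01% Tween-20.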

[6] = measured here: cell count channel max response
[7] = measured here: lipid channel max response

Sequence of Ubiquitin carboxyl-terminal hydrolase 1 (Homo sapiens) (O94782 whole entry, looked up): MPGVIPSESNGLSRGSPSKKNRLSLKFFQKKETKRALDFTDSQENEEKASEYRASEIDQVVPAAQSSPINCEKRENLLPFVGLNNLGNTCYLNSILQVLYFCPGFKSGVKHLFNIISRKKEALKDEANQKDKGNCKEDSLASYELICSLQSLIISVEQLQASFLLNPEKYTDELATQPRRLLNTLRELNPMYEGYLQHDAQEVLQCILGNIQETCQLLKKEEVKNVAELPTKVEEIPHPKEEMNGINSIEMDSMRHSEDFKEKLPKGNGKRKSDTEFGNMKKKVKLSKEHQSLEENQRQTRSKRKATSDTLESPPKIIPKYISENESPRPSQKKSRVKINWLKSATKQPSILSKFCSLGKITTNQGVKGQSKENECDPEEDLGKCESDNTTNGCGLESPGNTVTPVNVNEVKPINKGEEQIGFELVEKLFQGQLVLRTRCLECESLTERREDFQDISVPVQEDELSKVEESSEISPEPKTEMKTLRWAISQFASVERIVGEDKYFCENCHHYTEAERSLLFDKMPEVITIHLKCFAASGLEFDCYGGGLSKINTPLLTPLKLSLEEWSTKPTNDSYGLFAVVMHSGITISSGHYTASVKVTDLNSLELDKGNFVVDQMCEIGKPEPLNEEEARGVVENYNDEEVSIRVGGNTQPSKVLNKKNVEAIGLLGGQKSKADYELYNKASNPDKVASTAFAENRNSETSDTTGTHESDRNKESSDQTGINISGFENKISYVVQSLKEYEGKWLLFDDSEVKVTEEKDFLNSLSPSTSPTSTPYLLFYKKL
Sequence of DNA dC->dU-editing enzyme APOBEC-3G (Homo sapiens) (Q9HC16 whole entry, looked up): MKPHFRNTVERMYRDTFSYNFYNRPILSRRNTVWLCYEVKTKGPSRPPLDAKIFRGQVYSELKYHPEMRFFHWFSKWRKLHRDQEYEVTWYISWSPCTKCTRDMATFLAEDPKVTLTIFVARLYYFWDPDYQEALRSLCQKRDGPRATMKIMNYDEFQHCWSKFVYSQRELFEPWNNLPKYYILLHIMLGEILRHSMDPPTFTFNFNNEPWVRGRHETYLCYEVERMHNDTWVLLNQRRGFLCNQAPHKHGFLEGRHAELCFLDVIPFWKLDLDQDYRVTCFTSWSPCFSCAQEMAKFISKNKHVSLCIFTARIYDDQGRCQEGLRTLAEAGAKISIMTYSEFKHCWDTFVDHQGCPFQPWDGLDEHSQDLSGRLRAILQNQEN

| SMILES | activity change, negative = inhibition [1] | max response [1, 6] [%] | max response [1, 7] [%] | outcome [2] | Potency [3] | Potency [4] | Potency [5] |
| --- | --- | --- | --- | --- | --- | --- | --- |
| CCC(C)C(=O)O[C@H]1C[C@@H](C)C=C2C=C[C@H](C)[C@H](CC[C@@H]3C[C@@H](O)CC(=O)O3)C21 (stereo partly drawn) | -9.81% (inactive) | 22 | 13.2 | inactive |  |  |  |
| CCC1OC(=O)C(C)[C@@H](O[C@H]2C[C@@](C)(OC)C(O)C(C)O2)C(C)[C@@H](O[C@@H]2OC(C)CC(N(C)C)C2O)[C@@](C)(O)CC(C)CN(C)C(C)C(O)[C@]1(C)O (stereo partly drawn) | 0.114% (inactive) | 12.3 | 14.1 |  | inactive | inactive | inactive |
| C=C1C[C@@]23C[C@@]1(O)CC[C@@H]2[C@]12C=C[C@@H](O)[C@](C)(C(=O)O1)[C@@H]2[C@@H]3C(=O)O | -1.64% (inactive) | 0.496 | 0.595 | inactive |  |  |  |
| C[C@]12CCC(=O)C=C1CCC1C2C(O)C[C@]2(C)C1CC[C@]2(O)C(=O)CO (stereo partly drawn) | 12.8% (inactive) | 7.87 | 21.1 |  | inactive | inactive | inactive |
| O=c1c2ccccc2oc2ccccc12 | 15% (inactive) | 9.44 | 28 |  | inactive | inactive | inactive |
| COC(=O)C1C(O)CC[C@@H]2CN3CCc4c([nH]c5ccccc45)C3C[C@@H]12 (stereo partly drawn) | 4.48% (inactive) | 19.7 | 26.3 |  | inactive | inactive | inactive |
| C=C1C[C@@]23C[C@@]1(O)CCC2[C@@]12C=CC(O)[C@](C)(C(=O)O1)C2C3C(=O)O (stereo partly drawn) | 1.95% (inactive) | 6.93 | 10.6 |  | inactive | inactive | inactive |
| COc1ccc(/C=C/c2cc(O)cc(O[C@H]3OC(CO)C(O)C(O)C3O)c2)cc1 (stereo partly drawn) | 8.33% (inactive) | 12.8 | 23 |  |  | inactive | inactive |
| Cn1nnnc1SCC1=C(C(=O)O)N2C(=O)C(NC(=O)C(O)c3ccccc3)C2SC1 (stereo not drawn) | 13.2% (inactive) | 9.16 | 26.7 |  | inactive | inactive | inactive |
| CC(C)C(C)/C=C/C(C)C1CCC2C3=CCC4CC(=O)CC[C@@]4(C)C3CC[C@]21C (stereo partly drawn) | 5.02% (inactive) | -0.92 | 5.16 |  | inactive | inactive | inactive |
| COC1C[C@@H](O[C@@H]2C(C)C(=O)OC(C)C(C)[C@H](OC(C)=O)C(C)C(=O)[C@@]3(CO3)CC(C)C(OC3OC(C)CC(N(C)C)[C@H]3OC(C)=O)C2C)OC(C)[C@@H]1OC(C)=O (stereo partly drawn) | 6.97% (inactive) | 18.9 | 24.4 |  | inactive | inactive | inactive |
| CCCCCCCCCCCCC(C(=O)O)C(C)C(=O)O (stereo not drawn) | 4.67% (inactive) | 6.54 | 14 |  | inactive | inactive | inactive |
| Cc1onc(-c2ccccc2Cl)c1C(=O)NC1C(=O)N2C1SC(C)(C)C2C(=O)O (stereo not drawn) | 9.93% (inactive) | 11.3 | 24.6 |  | inactive | inactive | inactive |
| CC1(C)SC2C(NC(=O)COc3ccccc3)C(=O)N2C1C(=O)O (stereo not drawn) | 3.45% (inactive) | 17.3 | 22.6 |  | inactive | inactive | inactive |
| CC1(C)CC2C1CC[C@]1(C)CCC3C(C(=O)O)CC(=O)O[C@]32C1 (stereo partly drawn) | 3.56% (inactive) | 4.93 | 10.6 |  | inactive | inactive | inactive |
| C=C1CCC2C(C)(CO)C(O)CCC2(C)C1C/C=C1\C(=O)OCC1O (stereo not drawn) | -0.167% (inactive) | 24.9 | 25.5 | inactive |  |  |  |
| COC1C=CC23c4cc5c(cc4CN(CC2O)C3C1)OCO5 (stereo not drawn) | -1.59% (inactive) | 30.3 | 31.3 |  | inactive | inactive | inactive |
| O=C(O)C1=CC(O)[C@@H](O)C(O)C1 (stereo partly drawn) | 3.18% (inactive) | 15.5 | 22.2 |  | inactive | inactive | inactive |
| C[C@@H]1C(=O)O[C@H]2[C@@H](O)[C@@]34[C@H]5CC(C(C)(C)C)[C@]36[C@@H](OC(=O)[C@@H]6O)O[C@@]4(C(=O)O5)[C@@]12O (stereo partly drawn) | 7.16% (inactive) | -2.81 | 2.02 | inactive |  |  |  |
| CC(C)(C)NC[C@@H](O)COc1nsnc1N1CCOCC1 | 13.4% (inactive) | 16.2 | 36.5 |  | inactive | inactive | inactive |

| SMILES | activity change, negative = inhibition [1] | max response [1, 6] [%] | max response [1, 7] [%] | outcome [2] | Potency [3] | Potency [4] | Potency [5] |
| --- | --- | --- | --- | --- | --- | --- | --- |
| O=C(NCO)c1cccnc1 | 5.95% (inactive) | 14.8 | 25.7 |  | inactive | inactive | inactive |
| COc1ccc(CCC(=O)c2c(O)cc(OC3OC(CO)C(O)C(O)C3O[C@@H]3OC(C)C(O)C(O)C3O)cc2O)cc1O (stereo partly drawn) | 7.07% (inactive) | 3.74 | 14.6 |  | inactive | inactive | inactive |
| CC1OC(OCC2OC(Oc3c(-c4ccc(O)c(O)c4)oc4cc(O)cc(O)c4c3=O)C(O)C(O)C2O)C(O)C(O)C1O (stereo not drawn) | -1.77% (inactive) | -20.3 | -20.8 | inactive |  |  |  |
| O=c1ccn(C2OC(COP(=O)(O)OP(=O)(O)OP(=O)(O)O)C(O)C2O)c(=O)[nH]1 (stereo not drawn) | 6.49% (inactive) | 21.5 | 29.6 |  |  | inactive | inactive |
| CC(=O)SC1CC2=CC(=O)CC[C@@]2(C)C2CC[C@@]3(C)[C@@H](CC[C@@]34CCC(=O)O4)C12 (stereo partly drawn) | -11.4% (inactive) | 20.1 | 9.46 |  | inactive | inactive | inactive |
| CC1(C)Oc2ccc3ccc(=O)oc3c2CC1O (stereo not drawn) | -1.55% (inactive) | 16 | 13.9 |  | inactive | inactive | inactive |
| NCC1O[C@@H](OC2C(N)CC(N)C(O)C2O[C@@H]2OC(CO)C(O)C2O)C(N)C(O)C1O (stereo partly drawn) | 6.74% (inactive) | 5.17 | 12.7 |  | inactive | inactive | inactive |
| CC1(C)OC2CC3C4CCC5=CC(=O)C=C[C@@]5(C)[C@]4(F)C(O)C[C@@]3(C)[C@]2(C(=O)CO)O1 (stereo partly drawn) | -5.31% (inactive) | -0.616 | -3.49 |  | inactive | inactive | inactive |
| CC1CCC2(C(=O)O)CCC3(C)C(=CCC4C3(C)CCC3[C@@]4(C)CC(O)C(O)[C@@]3(C)CO)C2C1C (stereo partly drawn) | 3.5% (inactive) | 22.9 | 33.5 |  | inactive | inactive | inactive |
| C[N+](C)(C)CCOP(=O)([O-])OP(=O)(O)OCC1OC(n2ccc(N)nc2=O)C(O)C1O (stereo not drawn) | 5.88% (inactive) | 9.36 | 16.8 |  | inactive | inactive | inactive |
| Fc1ccc([C@H]2CCNCC2COc2ccc3c(c2)OCO3)cc1 (stereo partly drawn) | 12.8% (inactive) | -0.955 | 14.7 |  | inactive | inactive | inactive |
| COc1ccc(C(=O)c2ccccc2)c(O)c1O | 1.94% (inactive) | -24.4 | -18 |  | inactive | inactive | inactive |
| CC(=O)OC1C[C@]2(C)C(C(C)=O)CCC2C2CCC3=CC(=O)CC[C@@]3(C)C12 (stereo partly drawn) | 9.05% (inactive) | 25.2 | 39.7 |  | inactive | inactive | inactive |
| CSc1ncnc2c1ncn2C1OC(CO)C(O)C1O (stereo not drawn) | -6.93% (inactive) | -18.3 | -24.7 |  | inactive | inactive | inactive |
| C[C@]12CCC3c4ccc(OS(=O)(=O)O)cc4CCC3C1CCC2=O (stereo partly drawn) | 9.98% (inactive) | 6.42 | 22.2 |  | inactive | inactive | inactive |
| Cn1nnnc1SCC1=C(C(=O)O)N2C(=O)C(NC(=O)C(OC=O)c3ccccc3)C2SC1 (stereo not drawn) | 4.18% (inactive) | 15 | 24.5 |  | inactive | inactive | inactive |
| CC(=O)N[C@@H](Cc1c[nH]c2ccccc12)C(=O)O | 5.86% (inactive) | 17.1 | 24.9 |  | inactive | inactive | inactive |
| COC(=O)C(N)CS (stereo not drawn) | 6.93% (inactive) | 11.1 | 22.7 |  | inactive | inactive | inactive |
| NCCC(O)C(=O)NC1C[C@@H](N)[C@H](O[C@@H]2OC(CN)C(O)C(O)C2O)C(O)[C@H]1O[C@H]1OC(CO)C(O)C(N)C1O (stereo partly drawn) | 7.58% (inactive) | 23.7 | 35.1 |  | inactive | inactive | inactive |
| CC1(C)C2(Cl)C(Cl)C(Cl)C(Cl)(C(Cl)Cl)C1(Cl)C2Cl (stereo not drawn) | 3.3% (inactive) | 3.76 | 3.86 |  | inactive | inactive | inactive |
